PubChem BioAssay AID431 (Sanford-Burnham Center for Chemical Genomics, 2006)
Screen size: about 63,000 compounds; about 1,100 (1.7%) were called active. What follows is part of a selection rich in actives, with near analogues and random picks from the rest. Entries with a potency or affinity are not part of this list. Unmarked numbers belong to inactive results.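 How the source made its calls: active means compounds whose percent cytotoxicity in the single-dose primary screen, scaled between solvent and toxic-drug controls, exceeds 50; inactive means the rest.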

Test: cytotoxicity in KRAS-transformed pancreatic duct cells, primary screen, cell-based, fluorescence, HTS (AID 431);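 further: 0% = DMSO solvent wells and 100% = doxorubicin-treated wells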
Conditions: HPDE-C7K KRASV12 cells, Alamar Blue viability, 48 h; at 10 µM; active compounds read high

| Structure (SMILES) | cytotoxicity |
| --- | --- |
| CCCCCCOC(=O)C(C#N)c1nc2ccccc2nc1N1CCCCC1 (stereo not drawn) | -16.1% |
| O=S1(=O)C=C(Sc2nc3ccccc3s2)c2ccccc21 | 107% (active) |
| Cc1ccc(-c2nnc3ccc(SCC(=O)N4CCCCC4)nn23)cc1 | -7% |
| O=C(Nc1ncnc2sc3c(c12)CCC3)c1ccco1 | 10.7% |
| COC(=O)c1ccc(Oc2cc(C)nc(NCc3ccccc3)n2)cc1 | 1.6% |
| COc1ccc(CNC(=O)c2cc(-c3ccco3)on2)cc1 | -5.9% |
| CCOC(=O)c1c(C)[nH]c(C(=O)CSc2nnnn2-c2ccccc2)c1C | -2.7% |
| CCOC(=O)c1[nH]c2c(c1C)C(=O)CC(c1ccc(OC)c(OC)c1)C2 (stereo not drawn) | -13.1% |
| Oc1ccc2c(c1)oc1cc(O)ccc12 | 57% (active) |
| Cc1cc(O)cc(=O)n1Cc1ccco1 | -8.3% |
| Cc1c(C(=O)OCCOC(C)C)[nH]c2c1C(=O)CC(C)(C)C2 | -19.6% |
| Cc1ccc(S(=O)(=O)N2CCN(S(=O)(=O)N3CCCCC3)CC2)c(C)c1 | 6.6% |
| Cn1nccc1C(=O)OCC(=O)Nc1nc(-c2ccccc2)cs1 | -24.7% |
| Oc1ccccc1-c1nc(NCc2ccco2)c2ccccc2n1 | 5.3% |
| COCc1cc(CN2CCCC2)c(O)c2ncccc12 | -4.6% |
| Nc1ccc2c(c1)-c1ccccc1S(=O)(=O)N2 | 16.8% |
| Oc1ccccc1-c1nc(NCC2CCCO2)c2ccccc2n1 (stereo not drawn) | 50.1% (active) |
| CCCCOC(=O)c1[nH]c2c(c1C)C(=O)CC(c1cc(OC)c(OC)c(OC)c1)C2 (stereo not drawn) | 4.1% |
| CCOC(=O)CSc1nc2cc(OC)ccc2cc1C#N | 12.3% |
| O=C(NCCCN=C1NS(=O)(=O)c2ccccc21)c1ccc(S(=O)(=O)N2CCCCC2)cc1 | -14.3% |
| COc1ccc(OC)c(Nc2nc(-c3ccc(O)c(O)c3)cs2)c1 | 59.5% (active) |
| Cn1c(=O)[nH]c(=O)c2c1nc(Sc1ncccn1)n2CCCc1ccccc1 | 3.9% |
| CCOC(=O)C(Cc1ccccc1)C(=O)Nc1nccs1 (stereo not drawn) | 15.3% |
| Cc1occc1C(=O)Nc1cc(C(F)(F)F)ccc1Cl | -12.7% |
| COc1cc(C2C(C#N)=C(C)NC3=C2C(=O)CC(C)(C)C3)cc(OC)c1O (stereo not drawn) | 6.8% |
| COc1ccc(-c2cnc(SCC(=O)Nc3ccc4c(c3)OCO4)n2Cc2ccco2)cc1 | 18.8% |
| O=S(=O)(c1cccc(-c2csc(-c3cccnc3)n2)c1)N1CCCCC1 | -13.4% |
| Cc1ccc2c(c1)c1c3n2CCN(C(=O)CN2CCN(C)CC2)C3CCC1 (stereo not drawn) | 42.5% |
